Measurements from the supplement of paper PMC10849652.
The full data set covers some 8,800 targets. This sample favours those with a hit. About 0.5% of all pairs of compound and target were hits.

What was measured:
Experiment in all cases: log2 fold change, soluble protein after heating vs DMSO (PISA); higher = thermal stabilisation; K562 lysate, 10 uM; active = over 0.2 and 3.5 SD of the protein, either way, in both replicates (recomputed)
nilotinib = compound: Cc1cn(-c2cc(NC(=O)c3ccc(C)c(Nc4nccc(-c5cccnc5)n4)c3)cc(C(F)(F)F)c2)cn1 [nilotinib]
Summary of the method: (§1)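 K562 pellets were dounce-homogenised in PBS pH 7.4 with 1 mM MgCl2, and the crude extract at 1 mg/mL protein was treated with 10 μM compound for 30 min. Aliquots were heated for 3 min across 48°C-58°C, pooled, and brought to 0.5% NP-40 at 4°C; soluble protein was the supernatant after 21,000xg for 90 min. Soluble protein was quantified by TMTpro 16plex LC-MS/MS with channel sums equalised, and reported as log2 fold change in thermal stability against DMSO controls, with values from duplicates.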

[1] = compound: Cc1nc(Nc2n[nH]c3c2CN(C(=O)N[C@H](CN(C)C)c2ccccc2)C3(C)C)c2sccc2n1
Summary of the method: as §1

dasatinib = compound: Cc1nc(Nc2ncc(C(=O)Nc3c(C)cccc3Cl)s2)cc(N2CCN(CCO)CC2)n1 [dasatinib]
Summary of the method: as §1

[2] = compound: Cc1ncc(-c2ccnc(Nc3ccc(S(C)(=O)=O)cc3)n2)n1C(C)C
Summary of the method: as §1

[3] = compound: Cn1cc(-c2ccc3c(c2)CCN3C(=O)Cc2cccc(C(F)(F)F)c2)c2c(N)ncnc21
Summary of the method: as §1

quisinostat = compound: Cn1cc(CNCC2CCN(c3ncc(C(=O)NO)cn3)CC2)c2ccccc21 [quisinostat]
Summary of the method: as §1

tipifarnib = compound: Cn1cncc1[C@@](N)(c1ccc(Cl)cc1)c1ccc2c(c1)c(-c1cccc(Cl)c1)cc(=O)n2C [tipifarnib]
Summary of the method: as §1

[4] = compound: NC(=O)Nc1cc(-c2cccc(F)c2)sc1C(=O)N[C@H]1CCCNC1
Summary of the method: as §1

[5] = compound: NC(=O)c1cnc(N[C@@H]2CCCC[C@@H]2N)nc1Nc1cccc(-n2nccn2)c1
Summary of the method: as §1

[6] = compound: NC1(c2ccc(-c3nc4ccn5c(=O)[nH]nc5c4cc3-c3ccccc3)cc2)CCC1
Summary of the method: as §1

[7] = compound: NCC(=O)Nc1ccc(-n2nc(C(F)(F)F)cc2-c2ccc3c(ccc4ccccc43)c2)cc1
Summary of the method: as §1

vorinostat = compound: O=C(CCCCCCC(=O)Nc1ccccc1)NO [vorinostat]
Summary of the method: as §1

silmitasertib = compound: O=C(O)c1ccc2c(c1)nc(Nc1cccc(Cl)c1)c1ccncc12 [silmitasertib]
Summary of the method: as §1

[8] = compound: O=C1NC(=O)C(c2cnc3ccccn23)=C1c1cn2c3c(cc(F)cc13)CN(C(=O)N1CCCCC1)CC2
Summary of the method: as §1

entospletinib = compound: c1cn2cc(-c3ccc4cn[nH]c4c3)nc(Nc3ccc(N4CCOCC4)cc3)c2n1 [entospletinib]
Summary of the method: as §1

Measured: log2 fold change

ORC2 (UniProt Q13416)
active: vorinostat -0.285
inactive: nilotinib 0 | [1] 0.009 | dasatinib -0.036 | [2] -0.014 | [3] -0.004 | quisinostat -0.016 | tipifarnib 0.004 | [4] 0.095 | [5] -0.004 | [6] -0.029 | [7] 0 | silmitasertib 0.007 | [8] 0.049 | entospletinib 0.021

MVB12A (UniProt Q96EY5)
inactive: nilotinib -0.025 | [1] -0.05 | dasatinib 0.006 | [2] 0.008 | [3] 0.04 | quisinostat 0.033 | tipifarnib 0.032 | [4] 0.022 | [5] -0.009 | [6] 0.036 | [7] -0.002 | silmitasertib -0.016 | [8] 0.016 | entospletinib 0.042
active: vorinostat -0.812

NCK1 (UniProt P16333)
active: vorinostat -0.281
inactive: nilotinib -0.071 | [1] 0.015 | dasatinib -0.005 | [2] -0.037 | [3] -0.015 | quisinostat -0.053 | tipifarnib 0.018 | [4] 0.029 | [5] 0.001 | [6] 0.008 | [7] 0.048 | silmitasertib 0.01 | [8] -0.014 | entospletinib 0.019

MT-ND1 (UniProt P03886)
inactive: nilotinib -0.054 | [1] 0.005 | dasatinib 0.018 | [2] -0.074 | [3] 0.035 | quisinostat -0.094 | tipifarnib -0.125 | [4] 0.033 | [5] -0.024 | [6] -0.059 | [7] 0.002 | vorinostat 0.072 | silmitasertib 0.033 | [8] 0.015 | entospletinib 0.121

PARG (UniProt Q86W56)
UniProt Q86W56, sequence (Q86W56 whole entry, looked up): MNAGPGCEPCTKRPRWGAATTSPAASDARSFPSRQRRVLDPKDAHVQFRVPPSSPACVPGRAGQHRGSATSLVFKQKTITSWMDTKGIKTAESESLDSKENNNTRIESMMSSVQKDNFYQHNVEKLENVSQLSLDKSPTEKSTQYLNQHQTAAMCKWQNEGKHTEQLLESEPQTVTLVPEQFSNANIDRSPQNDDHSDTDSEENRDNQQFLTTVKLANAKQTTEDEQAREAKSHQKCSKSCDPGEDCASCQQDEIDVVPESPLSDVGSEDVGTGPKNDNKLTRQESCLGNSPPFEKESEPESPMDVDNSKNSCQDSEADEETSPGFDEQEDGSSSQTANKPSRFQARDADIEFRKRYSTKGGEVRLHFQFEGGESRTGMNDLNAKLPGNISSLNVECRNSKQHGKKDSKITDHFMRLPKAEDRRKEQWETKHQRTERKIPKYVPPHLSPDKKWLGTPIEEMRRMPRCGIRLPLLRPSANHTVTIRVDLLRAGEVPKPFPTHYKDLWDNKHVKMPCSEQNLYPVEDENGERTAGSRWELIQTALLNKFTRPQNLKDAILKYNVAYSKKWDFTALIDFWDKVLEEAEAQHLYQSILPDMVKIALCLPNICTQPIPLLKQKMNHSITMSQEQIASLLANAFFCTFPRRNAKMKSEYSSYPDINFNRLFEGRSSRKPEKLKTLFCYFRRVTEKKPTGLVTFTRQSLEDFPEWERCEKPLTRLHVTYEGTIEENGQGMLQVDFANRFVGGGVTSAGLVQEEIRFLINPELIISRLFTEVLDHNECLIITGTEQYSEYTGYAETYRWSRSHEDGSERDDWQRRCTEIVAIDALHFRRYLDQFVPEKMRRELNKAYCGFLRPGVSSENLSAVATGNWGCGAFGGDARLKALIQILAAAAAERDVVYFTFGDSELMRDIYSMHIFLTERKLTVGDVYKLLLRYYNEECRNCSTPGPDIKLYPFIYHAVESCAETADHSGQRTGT
inactive: nilotinib 0.006 | [1] 0.017 | dasatinib -0.033 | [2] 0.007 | [3] -0.004 | quisinostat -0.081 | tipifarnib -0.007 | [4] 0.097 | [5] 0.006 | [6] 0.006 | [7] 0.006 | silmitasertib -0.035 | [8] 0.018 | entospletinib 0.006
active: vorinostat -0.363

NDC1 (UniProt Q9BTX1)
inactive: nilotinib -0.019 | [1] -0.006 | dasatinib -0.071 | [2] -0.018 | [3] 0.052 | quisinostat -0.03 | tipifarnib 0.009 | [4] 0 | [5] -0.01 | [6] -0.028 | [7] 0.013 | vorinostat -0.134 | silmitasertib -0.016 | [8] -0.012 | entospletinib -0.016

OSGEP (UniProt Q9NPF4)
inactive: nilotinib -0.005 | [1] 0.008 | dasatinib 0.002 | [2] 0.018 | [3] 0.025 | quisinostat -0.006 | tipifarnib 0.026 | [4] -0.012 | [5] -0.027 | [6] 0.03 | [7] -0.001 | vorinostat -0.038 | silmitasertib -0.109 | [8] 0.016 | entospletinib 0.002

NIPBL (UniProt Q6KC79)
inactive: nilotinib 0.06 | [1] -0.002 | dasatinib -0.037 | [2] 0.019 | [3] 0.091 | quisinostat -0.043 | tipifarnib 0.014 | [4] 0.02 | [5] 0.003 | [6] 0.018 | [7] -0.024 | silmitasertib 0.101 | [8] -0.005 | entospletinib 0.071
active: vorinostat -0.357

NUP210 (UniProt Q8TEM1)
UniProt Q8TEM1, sequence (Q8TEM1 whole entry, looked up): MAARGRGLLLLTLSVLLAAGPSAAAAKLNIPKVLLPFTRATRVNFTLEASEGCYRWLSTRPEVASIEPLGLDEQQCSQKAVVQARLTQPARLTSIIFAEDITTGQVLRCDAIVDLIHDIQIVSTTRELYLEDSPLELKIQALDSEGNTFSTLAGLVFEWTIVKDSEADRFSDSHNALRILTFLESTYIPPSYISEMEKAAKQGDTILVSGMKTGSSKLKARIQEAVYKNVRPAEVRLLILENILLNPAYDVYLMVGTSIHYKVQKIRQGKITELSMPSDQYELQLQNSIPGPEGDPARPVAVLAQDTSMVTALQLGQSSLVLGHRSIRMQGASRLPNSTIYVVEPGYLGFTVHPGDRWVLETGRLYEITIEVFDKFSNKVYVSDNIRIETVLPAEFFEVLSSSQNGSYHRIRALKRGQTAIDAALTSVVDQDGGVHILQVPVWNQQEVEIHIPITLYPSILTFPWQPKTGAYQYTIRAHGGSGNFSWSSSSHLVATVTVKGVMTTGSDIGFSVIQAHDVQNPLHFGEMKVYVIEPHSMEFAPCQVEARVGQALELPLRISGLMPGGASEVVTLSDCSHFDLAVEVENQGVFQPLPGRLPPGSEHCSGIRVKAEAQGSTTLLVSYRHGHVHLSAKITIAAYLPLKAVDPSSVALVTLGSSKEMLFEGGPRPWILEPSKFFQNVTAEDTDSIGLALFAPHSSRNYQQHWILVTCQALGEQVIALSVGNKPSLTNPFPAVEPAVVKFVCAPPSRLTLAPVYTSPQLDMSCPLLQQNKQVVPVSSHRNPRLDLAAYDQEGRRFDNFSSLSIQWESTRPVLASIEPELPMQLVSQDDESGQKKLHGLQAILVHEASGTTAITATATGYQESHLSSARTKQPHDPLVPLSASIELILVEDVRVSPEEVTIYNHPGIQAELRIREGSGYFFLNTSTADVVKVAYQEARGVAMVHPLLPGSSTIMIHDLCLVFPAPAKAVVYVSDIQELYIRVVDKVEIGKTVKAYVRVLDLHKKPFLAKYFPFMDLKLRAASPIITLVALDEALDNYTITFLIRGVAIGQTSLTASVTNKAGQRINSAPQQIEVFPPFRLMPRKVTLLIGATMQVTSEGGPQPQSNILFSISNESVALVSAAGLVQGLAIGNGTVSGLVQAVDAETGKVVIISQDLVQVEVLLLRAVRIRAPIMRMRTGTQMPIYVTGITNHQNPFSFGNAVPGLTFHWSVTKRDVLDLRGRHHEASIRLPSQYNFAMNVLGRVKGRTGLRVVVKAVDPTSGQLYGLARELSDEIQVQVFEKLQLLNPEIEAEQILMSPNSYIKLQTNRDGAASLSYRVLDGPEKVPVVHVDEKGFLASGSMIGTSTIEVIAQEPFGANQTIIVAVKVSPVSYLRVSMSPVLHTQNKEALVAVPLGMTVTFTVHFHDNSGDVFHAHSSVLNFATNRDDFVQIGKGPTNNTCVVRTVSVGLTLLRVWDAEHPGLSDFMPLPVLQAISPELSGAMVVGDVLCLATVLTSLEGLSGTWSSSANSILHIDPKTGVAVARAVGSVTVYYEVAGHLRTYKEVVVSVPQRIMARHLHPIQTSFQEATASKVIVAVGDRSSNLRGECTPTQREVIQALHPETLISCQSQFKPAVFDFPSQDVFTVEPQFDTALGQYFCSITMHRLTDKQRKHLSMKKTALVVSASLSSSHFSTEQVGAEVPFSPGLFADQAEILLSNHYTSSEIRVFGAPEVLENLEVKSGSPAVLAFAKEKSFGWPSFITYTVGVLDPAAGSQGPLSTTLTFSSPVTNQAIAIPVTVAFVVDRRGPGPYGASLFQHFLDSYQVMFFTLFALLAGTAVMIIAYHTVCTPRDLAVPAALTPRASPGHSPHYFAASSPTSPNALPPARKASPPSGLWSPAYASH
active: vorinostat 0.276
inactive: nilotinib -0.019 | [1] -0.008 | dasatinib -0.08 | [2] 0.009 | [3] 0.001 | quisinostat 0.084 | tipifarnib -0.043 | [4] -0.01 | [5] 0.059 | [6] -0.019 | [7] -0.006 | silmitasertib 0.022 | [8] -0.013 | entospletinib -0.038

PAIP2 (UniProt Q9BPZ3)
UniProt Q9BPZ3, sequence (Q9BPZ3 whole entry, looked up): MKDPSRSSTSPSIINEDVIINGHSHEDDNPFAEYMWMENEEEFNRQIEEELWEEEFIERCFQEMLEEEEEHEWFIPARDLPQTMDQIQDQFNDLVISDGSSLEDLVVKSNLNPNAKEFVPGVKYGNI
inactive: nilotinib 0.136 | [1] 0.062 | dasatinib -0.047 | [2] -0.009 | [3] -0.049 | quisinostat 0.007 | tipifarnib -0.1 | [4] -0.087 | [5] -0.02 | [6] -0.018 | [7] 0.033 | vorinostat 0.054 | silmitasertib -0.052 | [8] -0.025 | entospletinib -0.027

NEK7 (UniProt Q8TDX7)
UniProt Q8TDX7, sequence (Q8TDX7 whole entry, looked up): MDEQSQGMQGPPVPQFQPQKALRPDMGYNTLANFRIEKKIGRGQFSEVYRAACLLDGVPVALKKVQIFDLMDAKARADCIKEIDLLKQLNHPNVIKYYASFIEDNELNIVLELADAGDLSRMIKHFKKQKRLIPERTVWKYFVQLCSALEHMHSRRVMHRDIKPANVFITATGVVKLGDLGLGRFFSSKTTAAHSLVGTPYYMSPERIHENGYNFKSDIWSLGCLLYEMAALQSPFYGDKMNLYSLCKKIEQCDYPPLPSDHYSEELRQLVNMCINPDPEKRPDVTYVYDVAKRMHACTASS
inactive: nilotinib 0.003 | [1] 0.016 | dasatinib -0.03 | [2] 0.045 | [3] 0.168 | quisinostat -0.018 | tipifarnib -0.006 | [4] 0.033 | [5] 0.018 | [6] 0.01 | [7] -0.037 | silmitasertib 0.105 | [8] 0.003 | entospletinib 0.012
active: vorinostat -0.338

NELFCD (UniProt Q8IXH7)
inactive: nilotinib -0.024 | [1] 0.015 | dasatinib -0.019 | [2] -0.025 | [3] 0.034 | quisinostat -0.083 | tipifarnib -0.032 | [4] 0.046 | [5] 0.013 | [6] -0.031 | [7] 0.023 | silmitasertib 0.049 | [8] -0.005 | entospletinib 0.032
active: vorinostat -0.322

NOA1 (UniProt Q8NC60)
UniProt Q8NC60, sequence (Q8NC60 whole entry, looked up): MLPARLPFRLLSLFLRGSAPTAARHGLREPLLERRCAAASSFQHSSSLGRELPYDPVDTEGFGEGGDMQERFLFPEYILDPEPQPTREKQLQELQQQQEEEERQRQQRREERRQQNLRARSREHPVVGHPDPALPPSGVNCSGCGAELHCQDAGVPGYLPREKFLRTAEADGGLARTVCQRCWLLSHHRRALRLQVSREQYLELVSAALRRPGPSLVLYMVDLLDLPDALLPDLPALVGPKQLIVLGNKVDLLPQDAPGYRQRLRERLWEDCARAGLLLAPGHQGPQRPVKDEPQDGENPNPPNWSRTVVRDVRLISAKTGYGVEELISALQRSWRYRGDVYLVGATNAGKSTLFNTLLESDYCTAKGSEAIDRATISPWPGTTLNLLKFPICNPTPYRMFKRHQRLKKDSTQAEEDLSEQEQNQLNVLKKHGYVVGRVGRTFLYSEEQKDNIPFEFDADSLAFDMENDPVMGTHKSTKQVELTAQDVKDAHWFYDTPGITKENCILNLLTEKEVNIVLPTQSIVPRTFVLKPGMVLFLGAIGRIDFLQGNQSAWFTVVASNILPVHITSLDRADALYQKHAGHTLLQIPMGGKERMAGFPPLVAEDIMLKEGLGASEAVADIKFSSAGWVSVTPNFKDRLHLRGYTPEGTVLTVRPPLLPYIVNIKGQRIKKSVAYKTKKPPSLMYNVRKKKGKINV
active: vorinostat -0.411
inactive: nilotinib -0.041 | [1] -0.012 | dasatinib -0.05 | [2] -0.011 | [3] -0.036 | quisinostat -0.089 | tipifarnib -0.027 | [4] 0.059 | [5] 0.04 | [6] -0.001 | [7] 0.065 | silmitasertib 0.049 | [8] 0.048 | entospletinib -0.008

MRPL58 (UniProt Q14197)
inactive: nilotinib -0.022 | [1] 0.045 | dasatinib -0.008 | [2] -0.012 | [3] 0.021 | quisinostat 0.017 | tipifarnib 0.003 | [4] 0.055 | [5] 0.025 | [6] -0.032 | [7] 0.02 | vorinostat -0.053 | silmitasertib -0.008 | [8] 0.038 | entospletinib 0.041

NFATC2IP (UniProt Q8NCF5)
inactive: nilotinib 0.027 | [1] -0.015 | dasatinib 0.071 | [2] -0.055 | [3] 0.005 | quisinostat 0.019 | tipifarnib 0.061 | [4] 0 | [5] -0.015 | [6] 0.03 | [7] 0.041 | vorinostat -0.069 | silmitasertib -0.039 | [8] -0.07 | entospletinib 0.041

NAT1 (UniProt P18440)
inactive: nilotinib -0.005 | [1] -0.017 | dasatinib -0.058 | [2] -0.04 | [3] 0.097 | quisinostat -0.1 | tipifarnib -0.006 | [4] 0.017 | [5] -0.018 | [6] -0.037 | [7] -0.049 | vorinostat 0.144 | [8] 0.032 | entospletinib -0.04
active: silmitasertib 0.275

ORC3 isoform 2 (UniProt Q9UBD5)
active: vorinostat -0.409
inactive: nilotinib -0.014 | [1] 0 | dasatinib -0.084 | [2] -0.014 | [3] -0.012 | quisinostat -0.038 | tipifarnib -0.014 | [4] 0.099 | [5] 0.027 | [6] -0.079 | [7] -0.012 | silmitasertib 0.023 | [8] 0.052 | entospletinib 0.013

PANK1 (UniProt Q8TE04)
inactive: nilotinib -0.005 | [1] 0.014 | dasatinib -0.028 | [2] -0.05 | [3] 0.053 | quisinostat -0.039 | tipifarnib 0.079 | [4] 0.062 | [5] -0.007 | [6] 0.062 | [7] 0.01 | vorinostat -0.084 | silmitasertib 0.004 | [8] -0.039 | entospletinib 0.08

NEBL isoform 2 (UniProt O76041)
UniProt O76041, sequence (O76041 whole entry, looked up): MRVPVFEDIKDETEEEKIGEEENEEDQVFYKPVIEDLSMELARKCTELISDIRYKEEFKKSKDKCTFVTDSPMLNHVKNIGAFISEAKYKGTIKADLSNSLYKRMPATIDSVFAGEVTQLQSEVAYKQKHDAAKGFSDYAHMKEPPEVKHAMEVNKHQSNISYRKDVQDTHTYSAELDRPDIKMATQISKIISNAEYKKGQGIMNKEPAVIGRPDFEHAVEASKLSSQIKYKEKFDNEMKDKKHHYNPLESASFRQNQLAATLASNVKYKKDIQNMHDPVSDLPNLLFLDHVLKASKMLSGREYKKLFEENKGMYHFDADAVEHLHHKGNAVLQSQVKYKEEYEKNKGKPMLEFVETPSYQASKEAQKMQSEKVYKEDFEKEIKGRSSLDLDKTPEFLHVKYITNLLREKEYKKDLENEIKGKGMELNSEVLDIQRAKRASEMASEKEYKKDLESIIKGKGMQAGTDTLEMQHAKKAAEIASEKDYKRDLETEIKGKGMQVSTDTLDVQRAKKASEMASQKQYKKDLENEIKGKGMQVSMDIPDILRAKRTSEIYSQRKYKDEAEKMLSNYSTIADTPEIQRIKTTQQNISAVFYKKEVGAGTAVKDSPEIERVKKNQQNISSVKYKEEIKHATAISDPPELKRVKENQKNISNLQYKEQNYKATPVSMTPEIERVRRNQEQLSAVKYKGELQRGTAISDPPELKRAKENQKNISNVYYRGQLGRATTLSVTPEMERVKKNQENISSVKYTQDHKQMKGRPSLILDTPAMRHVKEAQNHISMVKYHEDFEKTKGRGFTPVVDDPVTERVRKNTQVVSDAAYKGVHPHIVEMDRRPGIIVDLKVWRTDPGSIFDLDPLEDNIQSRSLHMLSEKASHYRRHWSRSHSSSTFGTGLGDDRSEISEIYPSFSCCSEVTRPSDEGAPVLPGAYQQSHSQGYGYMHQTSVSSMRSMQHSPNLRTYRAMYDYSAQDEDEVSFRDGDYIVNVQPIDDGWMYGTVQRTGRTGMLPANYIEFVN
inactive: nilotinib -0.022 | [1] -0.001 | dasatinib -0.029 | [2] 0.015 | [3] -0.072 | quisinostat 0.012 | tipifarnib -0.021 | [4] -0.017 | [5] -0.027 | [6] -0.007 | [7] -0.019 | vorinostat 0.146 | silmitasertib -0.019 | [8] -0.016 | entospletinib -0.01

MRPL51 (UniProt Q4U2R6)
inactive: nilotinib -0.029 | [1] -0.006 | dasatinib -0.056 | [2] -0.054 | [3] -0.055 | tipifarnib -0.003 | [4] 0.055 | [5] -0.003 | [6] 0.024 | [7] -0.03 | vorinostat -0.067 | silmitasertib -0.054 | [8] 0.121 | entospletinib 0.003
active: quisinostat 0.27
